The text below walks through data of PubChem BioAssay.

Activity calls are given as the source filed them.

Assay [1] in a line: small molecules captured by biotinylated probe aFSTL3 – biochemical, small-molecule microarray, fluorescence 635/667, stem cell growth factor project, primary screen (AID 1064).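 Also: measures binding of the biotinylated anti-FSTL3 antibody to printed compounds.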 As to conditions: higher = more signal.
Assay [2] is described as follows: binders from COS7 lysate, DM2A8 probe, primary screen, torsin A project, cell lysate, small-molecule microarray, fluorescence 635/667 (AID 1065). As to conditions: higher = more signal, COS7 lysate expressing mutant human TOR1A.
Assay [3] in a line: small molecules captured by biotinylated probe aFGF2 – biochemical, small-molecule microarray, fluorescence 635/667, stem cell growth factor project, primary screen (AID 1067).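 Also: measures binding of biotinylated aFGF2 protein to printed compounds on slides; z-score merges feature fluorescence and signal-to-noise across triplicate slides.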 As to conditions: higher = more signal.
The nature of assay [4]: small molecules captured by biotinylated probe aFGF10 – biochemical, small-molecule microarray, fluorescence 635/667, stem cell growth factor project, primary screen (AID 1071).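 Also: score merges 667 nm spot intensity and signal to noise from triplicate slides.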 As to conditions: higher = more signal.
For assay [5], the target named is Neurogenic locus notch homolog protein 2 (Homo sapiens) (UniProt Q04721). Nature of the assay: small molecules binding Notch2 protein – biochemical, small-molecule microarray, 635 nm fluorescence, stem cell growth factors, primary screen (AID 1073). As to conditions: higher = more signal.
Sequence of Neurogenic locus notch homolog protein 2 (Homo sapiens) (Q04721 whole entry, looked up, canonical isoform): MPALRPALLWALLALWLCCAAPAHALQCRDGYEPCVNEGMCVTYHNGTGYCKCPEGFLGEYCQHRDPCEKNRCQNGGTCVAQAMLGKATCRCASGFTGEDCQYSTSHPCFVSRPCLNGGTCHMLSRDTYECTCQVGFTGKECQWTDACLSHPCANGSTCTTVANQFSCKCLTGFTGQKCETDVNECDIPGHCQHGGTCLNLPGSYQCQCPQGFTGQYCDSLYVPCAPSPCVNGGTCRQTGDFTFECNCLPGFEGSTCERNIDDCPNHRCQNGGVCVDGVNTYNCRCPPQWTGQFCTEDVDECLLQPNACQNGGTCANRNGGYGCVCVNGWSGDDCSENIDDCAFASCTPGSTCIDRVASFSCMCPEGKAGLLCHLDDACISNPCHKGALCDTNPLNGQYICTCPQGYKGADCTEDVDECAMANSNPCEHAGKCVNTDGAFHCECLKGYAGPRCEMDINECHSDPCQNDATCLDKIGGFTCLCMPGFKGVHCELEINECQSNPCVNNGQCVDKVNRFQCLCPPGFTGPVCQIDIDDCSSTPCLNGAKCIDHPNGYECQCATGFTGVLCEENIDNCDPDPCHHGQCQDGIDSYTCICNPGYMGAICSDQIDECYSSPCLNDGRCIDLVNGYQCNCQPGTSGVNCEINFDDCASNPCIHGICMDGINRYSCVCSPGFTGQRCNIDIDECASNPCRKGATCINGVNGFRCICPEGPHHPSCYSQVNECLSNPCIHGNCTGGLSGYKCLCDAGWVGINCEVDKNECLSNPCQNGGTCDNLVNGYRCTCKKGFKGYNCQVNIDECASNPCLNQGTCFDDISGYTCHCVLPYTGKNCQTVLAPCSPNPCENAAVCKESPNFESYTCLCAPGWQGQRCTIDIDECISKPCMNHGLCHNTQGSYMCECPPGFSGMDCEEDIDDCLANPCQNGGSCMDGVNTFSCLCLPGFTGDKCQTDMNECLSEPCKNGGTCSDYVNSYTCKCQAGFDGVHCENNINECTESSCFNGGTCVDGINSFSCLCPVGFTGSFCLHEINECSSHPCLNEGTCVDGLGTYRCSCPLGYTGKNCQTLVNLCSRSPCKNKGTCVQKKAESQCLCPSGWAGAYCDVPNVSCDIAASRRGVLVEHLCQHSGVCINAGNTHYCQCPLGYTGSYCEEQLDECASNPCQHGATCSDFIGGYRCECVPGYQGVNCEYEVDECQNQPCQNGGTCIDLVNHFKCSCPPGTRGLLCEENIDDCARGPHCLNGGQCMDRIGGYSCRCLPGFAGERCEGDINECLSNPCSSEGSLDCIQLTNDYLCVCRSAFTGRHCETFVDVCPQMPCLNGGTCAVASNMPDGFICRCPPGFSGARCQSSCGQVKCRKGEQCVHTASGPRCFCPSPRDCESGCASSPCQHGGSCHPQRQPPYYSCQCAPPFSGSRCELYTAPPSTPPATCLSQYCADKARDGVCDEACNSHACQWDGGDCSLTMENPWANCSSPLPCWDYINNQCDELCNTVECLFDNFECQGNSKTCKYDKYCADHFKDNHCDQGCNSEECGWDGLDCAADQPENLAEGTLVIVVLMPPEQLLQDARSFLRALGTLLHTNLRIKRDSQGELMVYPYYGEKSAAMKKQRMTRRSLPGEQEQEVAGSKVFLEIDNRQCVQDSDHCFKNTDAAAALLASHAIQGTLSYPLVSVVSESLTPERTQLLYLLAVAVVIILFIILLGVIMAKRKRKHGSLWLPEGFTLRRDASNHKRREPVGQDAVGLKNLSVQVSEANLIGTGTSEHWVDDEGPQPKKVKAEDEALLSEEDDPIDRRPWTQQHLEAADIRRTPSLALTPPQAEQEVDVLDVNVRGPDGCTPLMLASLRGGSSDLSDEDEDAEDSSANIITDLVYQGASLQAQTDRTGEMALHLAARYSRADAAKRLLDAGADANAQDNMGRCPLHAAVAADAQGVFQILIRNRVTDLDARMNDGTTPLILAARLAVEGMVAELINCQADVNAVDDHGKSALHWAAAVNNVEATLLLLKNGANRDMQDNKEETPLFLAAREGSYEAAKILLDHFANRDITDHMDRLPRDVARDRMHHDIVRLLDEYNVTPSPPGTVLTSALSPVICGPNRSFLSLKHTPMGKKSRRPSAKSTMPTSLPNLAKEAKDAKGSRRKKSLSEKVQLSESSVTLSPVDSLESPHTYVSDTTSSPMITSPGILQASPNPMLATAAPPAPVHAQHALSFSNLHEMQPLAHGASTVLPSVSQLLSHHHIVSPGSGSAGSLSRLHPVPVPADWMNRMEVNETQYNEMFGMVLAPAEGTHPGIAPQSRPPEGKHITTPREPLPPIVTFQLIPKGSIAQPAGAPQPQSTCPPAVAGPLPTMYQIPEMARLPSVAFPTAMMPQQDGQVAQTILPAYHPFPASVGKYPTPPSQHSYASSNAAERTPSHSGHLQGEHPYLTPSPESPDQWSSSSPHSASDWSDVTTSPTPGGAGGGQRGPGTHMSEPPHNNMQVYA
Assay [6] deals with Pro-neuregulin-1, membrane-bound isoform (Homo sapiens) (UniProt Q02297). Nature of the assay: small molecules binding neuregulin-1 protein – biochemical, small-molecule microarray, fluorescence 635/667, psychiatric disease protein project, primary screen (AID 1075).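 Also: score combines 667 nm spot fluorescence with signal to noise.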 As to conditions: NRG1 binding, 635 nm fluorescence, higher = more signal.
Assay [7] has as its system Neuregulin-1 EGF-like domain. Nature of the assay: small molecules binding NRG1 EGF domain – biochemical, small-molecule microarray, 635 nm fluorescence, primary screen (AID 1081).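 Also: binding of the protein to compounds printed on small-molecule microarray slides.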 As to conditions: higher = more signal.
Assay [8] can be described thus: FRG1 expression reporter modulators in myotubes – cell-based, C2C12 myotubes, firefly/Renilla luciferase, luminescence, FRG1 inhibition for FSHD, primary screen (AID 1084). As to conditions: FRG1 promoter luciferase, higher = more signal, called active from +8 up or from −8 down.
The nature of assay [9]: small molecules captured by biotinylated probe aFST – biochemical, small-molecule microarray, fluorescence 635/667, stem cell growth factor project, primary screen (AID 1086).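 Also: score merges 667 nm fluorescence with signal-to-noise of each printed compound spot.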 As to conditions: higher = more signal.
The nature of assay [10]: binders of probe aHhip on microarray, primary screen, stem cell growth factor project, biochemical, small-molecule microarray, fluorescence 635/667 (AID 1087).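 Also: score merges spot fluorescence at 667nm with spot signal to noise ratio.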 As to conditions: higher = more signal.
The subject of assay [11] is PRMT1 (protein arginine N-methyltransferase 1). Kind of assay: small molecules binding arginine methyltransferase PRMT1 – biochemical, small-molecule microarray, 635 nm fluorescence, primary screen (AID 1088).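 Also: binding of Prmt1 protein to compounds spotted on small-molecule microarray slides.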 As to conditions: higher = more signal.
Assay [12] is described as follows: growth effects on S. cerevisiae YJM789 – YJM789 clinical isolate, OD600, 24 h, basal, primary screen (AID 1089).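 Also: growth of clinical yeast isolate S. cerevisiae YJM 789 seeded 1000 cells per well; test concentration not given here.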 As to conditions: higher = more signal, called active from +8 up or from −8 down.
A short description of assay [13]: S. pombe growth modifiers, basal conditions – strain 972, OD600, 24 h, no modulator, primary screen (AID 1090).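 Also: basal condition with compound alone and no growth modifier present; test concentration not given here.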 As to conditions: S. pombe 972 growth, higher = more signal, called active from +8 up or from −8 down.
Assay [14] is described as follows: budding yeast growth modifiers under rapamycin – strain BY4716, OD600, 96 h, primary screen (AID 1091). Also: test concentration not given here. As to conditions: S. cerevisiae BY4716 + rapamycin, higher = more signal, called active from +8 up or from −8 down.
Assay [15] has as its target Torsin-1A-interacting protein 2 (Homo sapiens) (UniProt Q8NFQ8). Nature of the assay: small molecules binding lysate-expressed LULL1 – cell lysate, human LULL1 lysate, 635/667 nm fluorescence, primary screen (AID 1092).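 Also: score merges per-feature 667 nm fluorescence with signal-to-noise.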 As to conditions: small-molecule microarray, hLULL1 lysate binding, 635 nm fluorescence; higher = more signal.
Assay [16] can be described thus: optical density change of DRC41 E. coli – strain DRC41, OD650, 24 h, E. coli filamentation project, primary screen (AID 1093).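 Also: MC1000 strain lacking acrAB efflux and sulA so SOS filamentation is blocked; test concentration not given here.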 As to conditions: E. coli DRC41 growth, higher = more signal, called active from +8 up or from −8 down.
A short description of assay [17]: probe aLefty2 binding to arrayed compounds – biochemical, biotinylated probe, 635/667 nm fluorescence, primary screen (AID 1094).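 Also: score merges spot fluorescence near 667 nm with spot signal-to-noise ratio.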 As to conditions: small-molecule microarray, higher = more signal.
The subject of assay [18] is Noggin (protein binding on small-molecule microarray). Kind of assay: small molecules binding Noggin protein – biochemical, 635/667 nm fluorescence, primary screen (AID 1095).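 Also: score merges 667 nm feature fluorescence with signal to noise over triplicate slides.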 As to conditions: 635 nm fluorescence, higher = more signal.
Assay [19] concerns the target Neurogenic locus notch homolog protein 3 (Homo sapiens) (UniProt Q9UM47). Kind of assay: small molecules binding NOTCH3 protein – biochemical, 635/667 nm fluorescence, primary screen (AID 1096). As to conditions: small-molecule microarray, 635 nm fluorescence, higher = more signal.
Assay [20] in a line: probe aEGFR binding to arrayed compounds – biochemical, biotinylated probe, 635/667 nm fluorescence, primary screen (AID 1097).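 Also: probe is a biotinylated anti-EGFR antibody binding compounds printed on slides; score combines fluorescence near 667 nm and signal to noise of each spot.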 As to conditions: small-molecule microarray, higher = more signal.

Sequence of Neurogenic locus notch homolog protein 3 (Homo sapiens) (Q9UM47 whole entry, looked up): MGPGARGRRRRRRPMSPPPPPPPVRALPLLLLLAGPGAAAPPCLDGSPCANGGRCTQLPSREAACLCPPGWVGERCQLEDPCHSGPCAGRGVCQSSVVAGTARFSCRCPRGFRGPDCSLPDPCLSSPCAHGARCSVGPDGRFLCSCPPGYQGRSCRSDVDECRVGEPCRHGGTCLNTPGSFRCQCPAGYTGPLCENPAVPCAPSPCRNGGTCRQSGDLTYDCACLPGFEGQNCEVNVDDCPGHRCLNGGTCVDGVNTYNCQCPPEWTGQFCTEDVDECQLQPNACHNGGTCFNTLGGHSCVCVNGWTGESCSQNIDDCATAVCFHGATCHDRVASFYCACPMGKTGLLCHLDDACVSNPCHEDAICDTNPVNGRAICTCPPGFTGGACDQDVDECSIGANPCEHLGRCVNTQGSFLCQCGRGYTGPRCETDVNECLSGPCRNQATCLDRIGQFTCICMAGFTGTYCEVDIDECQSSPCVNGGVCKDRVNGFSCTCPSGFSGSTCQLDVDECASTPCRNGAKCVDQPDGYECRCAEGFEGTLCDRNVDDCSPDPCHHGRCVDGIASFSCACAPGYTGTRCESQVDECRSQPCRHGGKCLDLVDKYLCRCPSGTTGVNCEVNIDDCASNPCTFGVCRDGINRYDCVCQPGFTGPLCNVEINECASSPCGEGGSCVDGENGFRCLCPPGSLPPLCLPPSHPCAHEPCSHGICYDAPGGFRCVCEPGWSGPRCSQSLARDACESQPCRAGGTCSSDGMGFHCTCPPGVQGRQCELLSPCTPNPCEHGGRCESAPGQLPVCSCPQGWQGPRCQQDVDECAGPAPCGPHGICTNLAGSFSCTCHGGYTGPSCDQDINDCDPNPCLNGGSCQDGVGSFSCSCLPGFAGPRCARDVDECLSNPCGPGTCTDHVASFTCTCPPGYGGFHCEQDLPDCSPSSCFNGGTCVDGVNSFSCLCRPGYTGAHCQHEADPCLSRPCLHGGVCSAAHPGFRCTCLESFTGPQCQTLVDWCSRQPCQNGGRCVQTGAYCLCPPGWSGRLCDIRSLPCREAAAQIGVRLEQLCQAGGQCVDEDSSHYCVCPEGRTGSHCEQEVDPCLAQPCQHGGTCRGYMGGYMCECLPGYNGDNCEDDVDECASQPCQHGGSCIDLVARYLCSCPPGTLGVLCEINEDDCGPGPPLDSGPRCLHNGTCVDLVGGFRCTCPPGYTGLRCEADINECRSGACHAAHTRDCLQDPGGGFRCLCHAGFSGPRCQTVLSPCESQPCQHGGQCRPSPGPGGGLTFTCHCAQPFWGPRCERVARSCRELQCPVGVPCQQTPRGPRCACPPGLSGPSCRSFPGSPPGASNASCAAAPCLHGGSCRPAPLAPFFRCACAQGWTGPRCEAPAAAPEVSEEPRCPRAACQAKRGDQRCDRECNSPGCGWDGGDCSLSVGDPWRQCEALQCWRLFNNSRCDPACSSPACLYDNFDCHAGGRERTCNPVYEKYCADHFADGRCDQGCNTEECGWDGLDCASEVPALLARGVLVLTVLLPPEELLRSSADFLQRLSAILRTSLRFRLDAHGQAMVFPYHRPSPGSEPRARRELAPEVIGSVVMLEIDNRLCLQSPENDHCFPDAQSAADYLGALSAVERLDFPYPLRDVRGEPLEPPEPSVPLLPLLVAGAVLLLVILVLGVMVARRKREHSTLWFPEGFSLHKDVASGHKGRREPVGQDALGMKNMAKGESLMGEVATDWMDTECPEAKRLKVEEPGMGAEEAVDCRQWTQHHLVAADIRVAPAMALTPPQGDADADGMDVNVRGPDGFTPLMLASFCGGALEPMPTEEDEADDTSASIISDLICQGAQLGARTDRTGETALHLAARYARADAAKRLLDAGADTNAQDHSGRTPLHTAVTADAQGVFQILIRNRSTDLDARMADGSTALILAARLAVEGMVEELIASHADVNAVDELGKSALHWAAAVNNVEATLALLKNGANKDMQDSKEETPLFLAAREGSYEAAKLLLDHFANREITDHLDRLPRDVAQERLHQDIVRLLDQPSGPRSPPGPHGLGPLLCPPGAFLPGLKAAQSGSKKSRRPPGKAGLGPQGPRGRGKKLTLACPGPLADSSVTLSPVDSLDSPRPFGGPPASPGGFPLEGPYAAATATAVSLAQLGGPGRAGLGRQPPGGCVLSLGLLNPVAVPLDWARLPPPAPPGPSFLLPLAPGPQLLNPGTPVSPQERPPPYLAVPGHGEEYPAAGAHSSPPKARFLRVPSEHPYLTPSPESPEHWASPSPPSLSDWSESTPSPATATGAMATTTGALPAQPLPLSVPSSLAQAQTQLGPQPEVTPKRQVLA

For `O=C1[C@H]2[C@H]3[C@H](O)[C@H](O)CC(=NOC[C@@H](O)COCc4ccco4)[C@@H]3CC[C@H]2C(=O)N1C[C@@H]1CCCO1`, the composite z-score in assay [1] is -0.861; in [2] it was 2.29; in [3] it was -0.213; in [4] it was -0.32; in assay [5], -0.323; in assay [6], -0.271. The composite z-score is 1.22 in [7]; -0.14 in [9]; 0.0139 in assay [10]; 1.37 in [11]; -0.239 in assay [15]; -0.0732 in [17]. The figures for the composite z-score in assay [18], in assay [19] and in assay [20] were 0.997, 0.395 and -0.344, respectively. Further, the z-score in [8] is -0.218 (inactive); in assay [12] it was 0.715 (inactive); in assay [13], 1.01 (inactive); in assay [14], 0.714 (inactive); in [16], 1.05 (inactive).
Turning to `COC(=O)CC=C[C@@H](C)[C@@H](C=NO[C@@H](C)c1cc(-c2c(C)cc(C)cc2C)no1)NS(=O)(=O)c1ccc(C)cc1`, the composite z-score in assay [1] is 1.38; in [2], -0.498; in assay [3] it was -0.144; in assay [4] it was -1.29; in assay [5], -1.06; in assay [6], -0.647. Moreover, the composite z-score was -0.631 in assay [7]; -0.176 in assay [9]; -0.236 in assay [10]; -0.84 in assay [11]; -0.227 in assay [15]; 0.0221 in [17]. Besides, the composite z-score was -2.2 in [18], -2.03 in [19] and -0.224 in assay [20]. Also, the z-score in assay [8] was 0.295 (inactive); in [12], -0.0649 (inactive); in [13], 0.679 (inactive); in assay [14], 0.905 (inactive); in [16], -0.881 (inactive).
With `CO[C@H]1COC(=O)[C@H](C)NC(=O)[C@@H](C)COC(=O)[C@H]2CCCN2C(=O)CC=C[C@H]1C`, the composite z-score in [1] was -0.403; in assay [2] it was 1.06; in [3], -0.216; in assay [4], 0.347; in assay [5], 0.338; in assay [6], -0.499. Moreover, the composite z-score in assay [7] is 0.175; in assay [9], -0.0694; in assay [10], -0.179; in assay [11], 1.08; in assay [15] it was -0.412; in [17], -0.138. Further, the figures for the composite z-score in assay [18], in assay [19] and in assay [20] were 0.542, 0.358 and -0.0689, respectively. The z-score was -0.345 (inactive) in [8]; -0.282 (inactive) in assay [12]; -0.658 (inactive) in assay [13]; -0.571 (inactive) in assay [14]; 0.492 (inactive) in assay [16].
Take `COC(=O)CC=C[C@@H](C)[C@@H](C=NO[C@@H](C)c1cn([C@H](CO)Cc2ccccc2)nn1)OC`: the composite z-score in [1] is -0.446; in assay [2], 1.68; in [3] it was -0.119; in [4], -0.0052; in assay [5], 0.0576; in assay [6] it was -0.0718. Also, the composite z-score in [7] is -0.265; in assay [9] it was 0.0066; in assay [10] it was -0.34; in assay [11], 1.05; in assay [15] it was 0.579; in assay [17] it was -0.173. For the same compound, the composite z-score was 0.719 in assay [18], 0.627 in assay [19] and -0.114 in assay [20]. Further, the z-score in [8] is -0.839 (inactive); in [12], -2.66 (inactive); in assay [13], -2.01 (inactive); in assay [14], -0.773 (inactive); in assay [16], -0.673 (inactive).
For the compound `CCOC(=O)[C@H](Cc1ccccc1)NC(=O)CCC1CC(OC(=O)NCCc2ccc(F)cc2)CC2(CCCC(COC(=O)NCC3CCCCC3)O2)O1` (stereo not given in full), the composite z-score in assay [1] was -0.509; in assay [2] it was 0.574; in [3], -0.0425; in assay [4] it was 0.582; in assay [5] it was 1.42; in assay [6], 0.513. The composite z-score was 1.1 in assay [7]; 0.676 in [9]; -0.302 in assay [10]; 1.55 in [11]; 2.4 in assay [15]; -0.106 in assay [17]. In addition, the composite z-score came to 0.53 in assay [18], 1.07 in assay [19] and 0.0282 in assay [20]. Further, the z-score is -0.692 (inactive) in assay [8]; 0.644 (inactive) in [12]; 0.432 (inactive) in assay [13]; 0.6 (inactive) in assay [14]; 0.18 (inactive) in [16].
